Rows were chosen to be rich in hits. Some 1.2% of all compounds tested hit in one or more screens of this group.
NPR2 activator: human GC-B receptor activators, primary screen, HEK293 GC-B cells, cGMP TR-FRET, EC30 CNP; Atrial natriuretic peptide receptor 2 (Homo sapiens), P20594; 0% at EC30 CNP, 100% saturating CNP; activation, % at 10 µM; hit rate 0.11% among 370,000; AID 1920062, 2024;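 active means activation at 10 µM reaching about 35% in either raw or pattern-adjusted values, limit read from the data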
NPR1 activator: GC-A stimulated cGMP production enhancers – HEK293 GC-A cells, cGMP TR-FRET, EC30 ANP, primary screen | Atrial natriuretic peptide receptor 1 (Homo sapiens), P16066 | 0% at EC30 ANP, 100% saturating ANP | activation, % at 10 µM | hit rate 0.14% among 370,000 | AID 1671463, 2021; in the data active means activation above about 40%
MsrA act: bovine MsrA enzyme activators, primary screen, biochemical, absorbance, HTS; activation, % at 10.6 µM; purified bovine MsrA, absorbance read-out; hit rate 0.3% among 360,000; Methionine sulfoxide reductase A (Bos taurus); in the data active means activation above about 7.5%
MsrA inh: bovine MsrA enzyme inhibitors, primary screen, biochemical, absorbance, HTS; hit rate 0.75% among 360,000; Methionine sulfoxide reductase A (Bos taurus); AID 651718, 2012; purified bovine MsrA, absorbance read-out; inhibition, % at 15.5 µM; in the data active means inhibition above about 4.5%
Large screens that a line does not name were inactive.

O=C1c2ccccc2C(Nc2ccc3c(c2)OCO3)N1Cc1ccco1 (configuration not stated)	NPR1 activator 41
C[C@H]1Cn2nncc2Cn2c3ccccc3c(=O)n21	none (no result: MsrA act, MsrA inh)
CCOC(=O)[C@@]12CCC3=C1N(CCC3)C(=O)[C@H](CC(=O)NCc1ccc(OC)c(OC)c1)C2	none (no result: MsrA act, MsrA inh)
O=C(/C=C/c1cccs1)NC(=S)NNC(=O)c1ccccc1O	MsrA inh 6.9
COc1ccc(Cn2c(=O)n(Cc3ccco3)c(=N)c3c4c(sc32)COC(C)(C)C4)cc1	NPR2 activator 56, NPR1 activator 56
CN(C)c1ccc(/C=C(/NC(=O)c2ccccc2)C(=O)NCCN2CCOCC2)cc1	MsrA inh 4.6
CC(=O)Nc1nc(C)c(-c2csc(Nc3cccc(C(C)=O)c3)n2)s1	MsrA inh 4.6
CC(=O)Nc1nc(C)c(-c2csc(Nc3cccc([N+](=O)[O-])c3)n2)s1	none
COc1ccc(S(=O)(=O)N2CCOCC2)cc1N=Nc1sc(N)nc1-c1ccccc1	NPR2 activator 45, NPR1 activator 55
CN(C)[C@H]1CCN(c2ccc3c(c2)OCCCN(C2CC2)S3(=O)=O)C1	none (no result: MsrA act, MsrA inh)
O=c1c2ccccc2nc(/C=C/c2ccccc2)n1CCCO	MsrA inh 4.6
O=C(NN=Cc1ccco1)c1cccnc1	none (no result: MsrA act, MsrA inh)
Nc1nnc(COc2ccc(Br)cc2Br)s1	NPR1 activator 58
O=CN1CCN(C(=O)C2CCN(c3ncnc4c3sc3cccc(F)c34)CC2)CC1	none (no result: MsrA act, MsrA inh)
O=C1OCCC1Sc1nnc(-c2cccc(Br)c2)o1 (configuration not stated)	NPR2 activator 37, NPR1 activator 60
Cc1c(C(=O)N2CCCC2)sc(NC(=O)c2cccs2)c1C#N	none
Cc1sc(=NC(=O)c2ccco2)n(C)c1-c1ccccc1	none
COc1cc(/C=N/n2nnnc2N)ccc1OC(C)=O	none
CC(C)CNc1nnnc2c1sc1nc(N3CCOCC3)c3c(c12)CCCC3	NPR2 activator 52, NPR1 activator 51
COc1ccc(N=C(C)C2=C(O)c3ccccc3C2=O)cc1	none
O=C(c1cnn2c(C(F)(F)F)cc(-c3ccc4c(c3)OCO4)nc12)N1CCCC1	NPR2 activator 45
CC1(CC(=O)N/N=C/c2ccc(-c3ccc(C(=O)O)cc3)o2)OCCO1	MsrA inh 9.0
COP1(=O)CCOCC[C@H](CC(C)C)NC(=O)[C@H](CC(C)C)N1 (some centres not stated)	none (no result: MsrA act, MsrA inh)
Cc1nn(-c2ccccc2)c2sc(C(=O)NCC3CCCO3)cc12 (configuration not stated)	none (no result: MsrA act, MsrA inh)
O=C1COc2ccccc2C(c2nnnn2-c2ccc3ccccc3c2)N1C1CC1 (configuration not stated)	none (no result: MsrA act, MsrA inh)
O=C1c2ccccc2C(Nc2ccc3c(c2)OCO3)N1Cc1ccc2c(c1)OCO2 (configuration not stated)	NPR1 activator 59
Cc1c(C(=O)N2CCCC2)sc(NC(=O)c2ccccc2)c1C#N	MsrA inh 4.6
C[C@H]1[C@@H](N)CC[C@@]23CCCN2C(=O)CCC[C@@H]13	none (no result: MsrA act, MsrA inh)
COc1cc(/C=C(\C#N)C(=O)c2ccc(O)c(O)c2)cc(I)c1O	MsrA inh 4.6
C=CCNc1nnnc2c1sc1nc(N3CCOCC3)c3c(c12)CCCC3	NPR2 activator 58, NPR1 activator 50
CCCCc1nc(SCC(=O)N2CCCCC2)c2c(=O)n(C)c(=O)n(C)c2n1	none
O=C1c2ccccc2C(Nc2cccnc2)N1Cc1ccc2c(c1)OCO2 (configuration not stated)	none
Nc1nc2c(ncn2[C@@H]2O[C@H](C(=O)N[C@H](Cc3ccccc3)C(=O)NCc3ccc4c(c3)OCO4)[C@@H](O)[C@H]2O)c(=O)[nH]1	NPR2 activator 37 (no result: MsrA act)
Cn1c(=O)n(Cc2ccccc2)c(=O)c2c1nc1n2CCCN1CCc1ccccc1	NPR2 activator 43
C=CCN(CC#Cc1ccccn1)Cc1ccc(OC)cc1OC	none (no result: MsrA act, MsrA inh)
COc1ccc(N/C(=C\C(=O)c2ccccc2)c2ccccc2)cc1OC	none (no result: MsrA act)
C=CCCC[C@H]1OC(=O)[C@H](C)NC(=O)[C@H](C(C)C)NC(=O)[C@@H]2CCCN2C(=O)[C@H](Cc2ccccc2)OC(=O)[C@@H](C(C)C)N(C)C(=O)[C@H](C(C)C)NC(=O)C1(C)C	none (no result: MsrA act)
COC(=O)c1cc(NC(=O)NC2CCCCN(Cc3ccc(Cl)cc3)C2=O)cc(C(=O)OC)c1 (configuration not stated)	none (no result: MsrA act, MsrA inh)
CCCC(=O)Nc1nc(-c2ccc(Cl)s2)cs1	NPR1 activator 55
CCOC(=O)N1CCN(C(=O)CSCC(=O)Nc2nc(-c3ccc(Cl)s3)cs2)CC1	NPR1 activator 42
